Measurements from the supplement of paper PMC12636033.
± gives the standard deviation of the averaged measurements. Over roughly 33,000 sequences, “E-score (rank enrichment, -0.5 to 0.5)” has its median near -0.0028; the highest 2% begin near 0.23. What follows is part of a selection rich in the highest values, with near analogues and random picks from the rest.

What follows are sequences tested on 2Sb-muMax20 (muMax20 with two 1,3-bis(methyl)benzene Cys staples, A13C/A17C and Q88C/A92C, C-terminal Lys) (assay: PBM 8-mer E-score (E-score (rank enrichment, -0.5 to 0.5)); higher = stronger preferential binding).
Experimental: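 Protein binding microarray (universal PBM chip covering all 10-mers in fixed probe flanks) with chemically synthesized human Max(13-93) bHLH-LZ analogs (not full-length Max) bearing noncanonical residues (hArg, Tha, Aib, Nle at 65) and aromatic Cys staples. Read-out per 8-mer (and its reverse complement): E-score (rank-based enrichment, -0.5 to 0.5) and Z-score of median probe intensity.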
In the case of AATGAAGA, the “PBM 8-mer E-score” value is reported as 0.0161 ± 0.012.
For TAAAACAA, the “PBM 8-mer E-score” value was -0.00029 ± 0.077.
For CTACCCAA, the “PBM 8-mer E-score” value was 0.085 ± 0.019.
With ATTCCCCC the “PBM 8-mer E-score” value was -0.0763 ± 0.046.
With TAGACAAA the “PBM 8-mer E-score” value was 0.053 ± 0.034.
With ACTTACTC the “PBM 8-mer E-score” value was 0.0212 ± 0.036.
With CTATAATA the “PBM 8-mer E-score” value was 0.0375 ± 0.0029.
In the case of CCTTCACA, the “PBM 8-mer E-score” value is reported as 0.298 ± 0.014.
With GCTTATTA the “PBM 8-mer E-score” value was 0.1305 ± 0.0011.
For CGCCTTCC, the “PBM 8-mer E-score” value was -0.134 ± 0.085.
AACGCCGT was tested, and the “PBM 8-mer E-score” value was -0.116 ± 0.032.
ACATGTTG was tested, and the “PBM 8-mer E-score” value was 0.289 ± 0.023.
In the case of ATATATCA, the “PBM 8-mer E-score” value is reported as 0.18 ± 0.048.
ACTGGGTG was tested, and the “PBM 8-mer E-score” value was 0.00505 ± 0.024.
In the case of AAATATTA, the “PBM 8-mer E-score” value is reported as 0.243 ± 0.032.
With AATCCCAT the “PBM 8-mer E-score” value was 0.185 ± 0.057.
With GTACCTAA the “PBM 8-mer E-score” value was 0.015 ± 0.015.
With AAATTATC the “PBM 8-mer E-score” value was 0.107 ± 0.0057.
AATGCATG was tested, and the “PBM 8-mer E-score” value was 0.26 ± 0.017.
In the case of ATTTGTTC, the “PBM 8-mer E-score” value is reported as 0.15 ± 0.058.
GTAGTGAA was tested, and the “PBM 8-mer E-score” value was 0.206 ± 0.042.
CGGAATGA was tested, and the “PBM 8-mer E-score” value was -0.065 ± 0.018.
In the case of TATCAAGA, the “PBM 8-mer E-score” value is reported as 0.188 ± 0.043.
ATGCAATA was tested, and the “PBM 8-mer E-score” value was 0.269 ± 0.021.
With CTATAGCC the “PBM 8-mer E-score” value was 0.0346 ± 0.087.
In the case of CGGCTGAG, the “PBM 8-mer E-score” value is reported as -0.16 ± 0.018.
For ATACGCAA, the “PBM 8-mer E-score” value was 0.303 ± 0.0063.
AAAGAGGG was tested, and the “PBM 8-mer E-score” value was 0.0479 ± 0.037.
In the case of ACTACACA, the “PBM 8-mer E-score” value is reported as 0.266 ± 0.055.
CCCCCGCC was tested, and the “PBM 8-mer E-score” value was -0.0601 ± 0.073.
For GCCACCCC, the “PBM 8-mer E-score” value was 0.0125 ± 0.1.
In the case of TTAATTAA, the “PBM 8-mer E-score” value is reported as 0.281 ± 0.08.
For ATCCCCTG, the “PBM 8-mer E-score” value was 0.114 ± 0.01.
AAAAACGA was tested, and the “PBM 8-mer E-score” value was 0.256 ± 0.03.
AGTTGGGA was tested, and the “PBM 8-mer E-score” value was -0.0331 ± 0.025.
With ACCAGGGT the “PBM 8-mer E-score” value was -0.196 ± 0.08.
In the case of AATTGGAA, the “PBM 8-mer E-score” value is reported as 0.00538 ± 0.0076.
With AATGTGGG the “PBM 8-mer E-score” value was 0.248 ± 0.054.
With ACCACGCG the “PBM 8-mer E-score” value was 0.283 ± 0.02.
In the case of ACGGTCAG, the “PBM 8-mer E-score” value is reported as -0.313 ± 0.0032.
AAGCCCCG was tested, and the “PBM 8-mer E-score” value was 0.0771 ± 0.022.
CTGACCAC was tested, and the “PBM 8-mer E-score” value was -0.0726 ± 0.025.
With TACAAACA the “PBM 8-mer E-score” value was -0.0196 ± 0.043.
With CCTGAGCC the “PBM 8-mer E-score” value was -0.241 ± 0.074.
ATTAATAC was tested, and the “PBM 8-mer E-score” value was 0.241 ± 0.012.
For ATCCCCTC, the “PBM 8-mer E-score” value was 0.2637 ± 0.0019.
With CCACCCTA the “PBM 8-mer E-score” value was 0.189 ± 0.0062.
AATCCCGT was tested, and the “PBM 8-mer E-score” value was -0.000655 ± 0.018.
In the case of AGTCAATA, the “PBM 8-mer E-score” value is reported as 0.09 ± 0.0033.
In the case of GTTTTGTA, the “PBM 8-mer E-score” value is reported as 0.279 ± 0.035.
CTCATTAA was tested, and the “PBM 8-mer E-score” value was 0.154 ± 0.064.
CCTGTTAA was tested, and the “PBM 8-mer E-score” value was 0.0396 ± 0.043.
With CCAATCTA the “PBM 8-mer E-score” value was 0.094 ± 0.0061.
For CACGAGAA, the “PBM 8-mer E-score” value was -0.0119 ± 0.064.
For CATTGGGA, the “PBM 8-mer E-score” value was -0.021 ± 0.0046.
In the case of AGCAGCGA, the “PBM 8-mer E-score” value is reported as -0.182 ± 0.0055.
CTTGGAAC was tested, and the “PBM 8-mer E-score” value was 0.128 ± 0.018.
In the case of AATCCGCA, the “PBM 8-mer E-score” value is reported as -0.0479 ± 0.02.
AGTGATTA was tested, and the “PBM 8-mer E-score” value was 0.0652 ± 0.034.
In the case of CAGAATTA, the “PBM 8-mer E-score” value is reported as -0.00473 ± 0.0023.
With CATAACTA the “PBM 8-mer E-score” value was 0.0553 ± 0.058.
In the case of AAATAGAA, the “PBM 8-mer E-score” value is reported as -0.0324 ± 0.022.
For ACGCGGCA, the “PBM 8-mer E-score” value was -0.1504 ± 0.0011.
For AATAGTGT, the “PBM 8-mer E-score” value was 0.1565 ± 0.001.
CGGAATGC was tested, and the “PBM 8-mer E-score” value was -0.00566 ± 0.015.
For AGTTCAAA, the “PBM 8-mer E-score” value was -0.0257 ± 0.13.
In the case of ATGGCTAC, the “PBM 8-mer E-score” value is reported as 0.106 ± 0.049.
GCCAATTA was tested, and the “PBM 8-mer E-score” value was 0.127 ± 0.041.
CGATCCAA was tested, and the “PBM 8-mer E-score” value was -0.286 ± 0.0083.
In the case of ACAAATGT, the “PBM 8-mer E-score” value is reported as 0.148 ± 0.026.
For CAATTGGA, the “PBM 8-mer E-score” value was 0.105 ± 0.079.
ACATACCC was tested, and the “PBM 8-mer E-score” value was -0.0475 ± 0.056.
For AAGGGTTG, the “PBM 8-mer E-score” value was 0.0938 ± 0.044.
For CTATCTTC, the “PBM 8-mer E-score” value was 0.0336 ± 0.054.
ATAATTAC was tested, and the “PBM 8-mer E-score” value was 0.276 ± 0.0099.
For GCCCACAC, the “PBM 8-mer E-score” value was 0.0967 ± 0.059.
ACTGGCAG was tested, and the “PBM 8-mer E-score” value was -0.182 ± 0.042.
With ACACCGGG the “PBM 8-mer E-score” value was -0.119 ± 0.096.
CGTCCACC was tested, and the “PBM 8-mer E-score” value was -0.0444 ± 0.07.
For CCTACCCG, the “PBM 8-mer E-score” value was -0.0857 ± 0.0032.
With TATTAATA the “PBM 8-mer E-score” value was 0.296 ± 0.027.
In the case of GTTTTGCA, the “PBM 8-mer E-score” value is reported as 0.0867 ± 0.05.
With GCCAGTGA the “PBM 8-mer E-score” value was 0.0103 ± 0.058.
With ACAAAACG the “PBM 8-mer E-score” value was 0.262 ± 0.006.
For CCGATAGG, the “PBM 8-mer E-score” value was -0.0782 ± 0.013.
For ATAGATAA, the “PBM 8-mer E-score” value was 0.185 ± 0.09.
In the case of ACAGTGAT, the “PBM 8-mer E-score” value is reported as 0.142 ± 0.065.
For CTGATATA, the “PBM 8-mer E-score” value was 0.0373 ± 0.023.
With AAATAAAT the “PBM 8-mer E-score” value was 0.172 ± 0.013.
For CAAACTGG, the “PBM 8-mer E-score” value was -0.0119 ± 0.034.
With GTGTAGTA the “PBM 8-mer E-score” value was 0.125 ± 0.052.
ACTTGGGG was tested, and the “PBM 8-mer E-score” value was 0.3507 ± 0.0032.
For GAAGTTGC, the “PBM 8-mer E-score” value was -0.202 ± 0.021.
With ATCGGGAG the “PBM 8-mer E-score” value was -0.0438 ± 0.039.
CAACCCAA was tested, and the “PBM 8-mer E-score” value was -0.0401 ± 0.029.
In the case of CACGTGGA, the “PBM 8-mer E-score” value is reported as 0.383 ± 0.029.
In the case of ATCAATCG, the “PBM 8-mer E-score” value is reported as 0.16 ± 0.067.
For AGGGGCAC, the “PBM 8-mer E-score” value was -0.0355 ± 0.044.
In the case of ATATACTA, the “PBM 8-mer E-score” value is reported as 0.2955 ± 0.0011.
In the case of ACTTCAAA, the “PBM 8-mer E-score” value is reported as -0.125 ± 0.065.
For ACGCATAT, the “PBM 8-mer E-score” value was 0.246 ± 0.0099.
In the case of ACAATAAC, the “PBM 8-mer E-score” value is reported as 0.18 ± 0.04.
In the case of ATTGGTTC, the “PBM 8-mer E-score” value is reported as 0.0837 ± 0.026.
In the case of GAATATTC, the “PBM 8-mer E-score” value is reported as 0.166 ± 0.09.
For TGGAATAA, the “PBM 8-mer E-score” value was 0.0314 ± 0.022.
With CGATTGAC the “PBM 8-mer E-score” value was -0.0145 ± 0.035.
CATGTATA was tested, and the “PBM 8-mer E-score” value was 0.15 ± 0.062.
With AGGAGGGA the “PBM 8-mer E-score” value was -0.0776 ± 0.0034.
GTATAATA was tested, and the “PBM 8-mer E-score” value was 0.226 ± 0.012.
